Screens deposited in PubChem BioAssay by National Center for Advancing Translational Sciences (NCATS).
This is a sample that favours compounds with a hit; in the whole collection about 0.47% have one here.
UDG counter: UDG inhibition counter-screen | FRET deamination/UDG coupled assay, UDG read, 4 h | Potency, µM (highest dose often 115 µM), hits mostly inhibitors | hit rate 0.14% among 91,000 | AID 1347430; note: nearly all actives have a fitted effect of over 65% in size
AID inh: inhibitors of human activation induced cytidine deaminase | Potency, µM (top dose mostly 115 µM), most hits filed as inhibitors | AID deamination FRET fluorescence, UDG-coupled, 4 h | hit rate 0.32% among 91,000 | Q9GZX7; note: nearly all actives have a fitted effect of over 25% in size
Target sequence (Q9GZX7 whole entry, looked up): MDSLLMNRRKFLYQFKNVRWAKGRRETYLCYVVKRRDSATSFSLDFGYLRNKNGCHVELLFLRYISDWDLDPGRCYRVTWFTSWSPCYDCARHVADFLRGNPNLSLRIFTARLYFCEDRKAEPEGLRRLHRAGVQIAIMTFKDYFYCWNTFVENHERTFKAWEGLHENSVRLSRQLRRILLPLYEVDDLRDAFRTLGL
A number is an active result; i = inactive; ? = inconclusive. Calls come from the whole dose curve; as a rule, active = well fitted curve in the direction sought with a large enough effect; inconclusive = small, poorly fitted or top-dose-only effect, or another doubt; inactive = no such curve, though single readings can be large; an effect the other way counts as inactive or inconclusive.

SMILES	UDG counter	AID inh
COc1cc(NC(=O)c2ccc3ccccc3n2)cc(OC)c1	i	i
Cc1cccc(-c2nc(C#N)c(N3CCOCC3)o2)c1	i	i
Fc1ccc(NCc2ccccc2F)cc1	i	i
COc1ccc(-c2cc3ccc(OS(C)(=O)=O)cc3oc2=O)c(OC)c1	i	i
COc1ccc(Cl)cc1NC(=O)C1CCN(c2nccnc2Oc2ccccc2C)CC1	89.1µM	i
O=C(O)c1ccc(-c2ccccc2)o1	i	i
COc1cccc(Oc2coc3cc(OC(=O)c4ccc([N+](=O)[O-])cc4)ccc3c2=O)c1	i	i
O=C(Nc1ccccc1NS(=O)(=O)c1cccs1)c1ccc(Cl)cc1[N+](=O)[O-]	i	i
O=C(CSc1nccn1-c1cccc(Cl)c1)Nc1cccc(C(F)(F)F)c1	i	32µM
Clc1ccc(-c2noc3ncnc(NCCc4ccccc4)c23)cc1	i	25.1µM
Cc1c(Cl)cccc1-n1ncc(C(=O)N2CCN(c3ncccn3)CC2)c1C1CCN(C(=O)OC(C)(C)C)CC1	i	i
CS(=O)(=O)c1ccc(C(=O)Nc2ccc(-c3cn4ccsc4n3)cc2)cc1	i	i
CCN1c2cc(C)ccc2-n2cccc2C12CCN(C(=O)Nc1cc(OC)c(OC)c(OC)c1)CC2	89.1µM	?
COc1cccc(NC(=O)CCCN(c2ccc(Cl)cc2)S(C)(=O)=O)c1	i	i
O=C(CCc1ncc(-c2ccccc2Cl)o1)NCc1ccc(Cl)cc1Cl	i	i
COc1ccc(-c2cc(NC(=O)c3cccc(S(=O)(=O)NCC4CCCO4)c3)ccc2OC)cc1 (stereo unspecified)	i	i
Oc1ccc2cccc(O)c2c1	i	i
Cc1nc(-c2ccc(F)cc2)sc1CCNC(=O)c1cccs1	79.4µM	?
O=C(O)CCCCCCCC(=O)O	i	i
ClCC(Cl)C[n+]1cccc2ccccc21 (stereo unspecified)	i	i
Cc1ccc(OCCn2c(C3CC(=O)N(Cc4ccc(F)cc4)C3)nc3ccccc32)c(C)c1 (stereo unspecified)	?	35.5µM
COC(=O)C1=C(C)OC(N)=C(C#N)C1c1ccc(-c2ccccc2)cc1 (stereo unspecified)	i	i
COc1ccc2c(c1)Cc1sc(NC(=O)c3cccc(F)c3)nc1-2	i	?
COc1cccc(-c2nc(N3CCCCCC3)c3ccccc3n2)c1O	89µM	?
COc1ccc(Nc2ncc3c(n2)CCN(Cc2ccc(Br)s2)C3)c(OC)c1	i	i
SMILES	UDG counter	AID inh
Cn1c(=O)c2c(-c3ccc(Cl)cc3)n(CCc3ccccc3)cc2n(C)c1=O	i	?
Cn1c2ccccc2c2c(C(=O)N3CCN(c4cccc(C(F)(F)F)c4)CC3)cn(C3CCCCC3)c(=O)c21	i	?
COc1cc(NC(=O)COCc2cc(-c3ccc4c(c3)OCO4)on2)cc(OC)c1	?	i
COc1ccc(-c2nc3ccccc3n2Cc2ccc(C(C)C)cc2)cc1	i	?
CC(OC(=O)c1cc(=O)[nH]c2ccccc12)C(=O)Nc1ccc(Cl)cc1 (stereo unspecified)	i	i
Cc1cccc(OCC(=O)Nc2cc(-c3nn(C)c(=O)c4ccccc34)ccc2N2CCOCC2)c1	89.1µM	?
Fc1ccc(NC(=S)NC2CC2)cc1Cl	i	i
Nc1nc2c(s1)C(c1cccc(OCc3cccc(F)c3)c1)CC(=O)N2 (stereo unspecified)	i	?
C[N+](C)(N)CC(=O)[O-]	i	i
Cc1cccc(C(=O)N(Cc2ccco2)C2CC2)c1	i	i
O=C(O)/C=C/c1ccc(-c2ccc(Br)cc2Cl)o1	i	i
Cc1cccc(NC(=O)Cn2c(=O)oc3cc(S(=O)(=O)N4CCCCCC4)ccc32)c1	i	i
CC(C)C(=O)NC(NC(=O)C(C)C)c1cc(Br)ccc1F	i	i
CN(Cc1ccccc1F)C(=O)CN1CCN(c2oc(-c3ccco3)nc2C#N)CC1	i	i
COc1cccc(-c2cc(=O)[nH]c(Nc3nc(C)c4ccccc4n3)n2)c1	i	22.4µM
COc1ccccc1Cn1cc(C(=O)c2ccc(Cl)cc2)c(=O)c2ccccc21	i	i
CCOc1cccc2c(C)nc(Nc3nc(C)c(CC)c(=O)[nH]3)nc12	i	50.1µM
Cc1cccc(S(=O)(=O)N2CCC(n3c(CC(C)C)nc4cccnc43)CC2)c1	i	?
CC(=O)NCc1ccc(-c2csc(Nc3cccc(C)c3)n2)o1	i	i
Cc1ccc(C(=O)Nc2sc3c(c2C(=O)NCc2ccco2)CCC(C(C)(C)C)C3)cc1 (stereo unspecified)	i	i
COc1ccc(-c2nn(C)c3sc(C(=O)N4CCN(c5cccc(Cl)c5)CC4)cc23)cc1OC	?	79.4µM
COc1ccc(-n2c(SCc3nc(-c4ccc(C)cc4)no3)nnc2-c2ccccc2)cc1	i	i
O=C(Oc1c2c3c(noc3c3ccccc13)C(Oc1ccc(F)cc1)=CC2=O)c1ccc(F)cc1	i	i
Cc1cc(C)cc(NC(=O)COCc2cc(-c3ccc4c(c3)OCO4)on2)c1	79µM	?
O=C1c2ccccc2-c2onc3c(N4CCN(C5CCCCC5)CC4)cc(NCCO)c1c23	i	i
SMILES	UDG counter	AID inh
Cc1ccc(NC(=O)Cc2nnc(SCC(=O)NC34CC5CC(CC(C5)C3)C4)n2C)cc1C	89µM	i
O=C1C2CCCN2C(=O)N1Cc1coc(-c2ccccc2)n1 (stereo unspecified)	i	i
Cc1cccc(NC(=O)c2c(NC(=O)C(F)(F)F)sc3c2CCCCC3)c1	i	79µM
CC(C)CCn1c(C2CC(=O)N(Cc3ccc(F)cc3)C2)nc2ccccc21 (stereo unspecified)	i	i
Cc1ccc(CNC(=O)c2ccc3nc(N4CCCCC4)sc3c2)cc1	i	i
CCOc1ccc(C(=O)c2cn(CC(=O)Nc3ccc4c(c3)OCO4)c3ccc(OC)cc3c2=O)cc1	i	44.7µM
CN(C)CCCNc1cc(N2CCN(C3CCCCC3)CC2)c2noc3c2c1C(=O)c1ccccc1-3	i	39.8µM
Cc1ccc(Sc2c(C)nn(-c3ccccc3)c2OC(=O)CC(C)C)cc1	i	?
COc1cccc(-n2c(SCC(=O)Nc3cccc(C)c3)nc3c([nH]c4ccccc43)c2=O)c1	i	13µM
Cc1ccc(C)c(SCC(=O)Cc2ccccc2F)c1	i	i
CCC(Sc1nc2c(sc3ccccc32)c(=O)n1CCc1ccccc1)C(=O)N(CC)CC (stereo unspecified)	i	i
CCn1cc2nc(SCc3cccc(C(F)(F)F)c3)n(CCc3ccccc3)c(=O)c2n1	i	?
CC(=O)N1N=C(c2c(-c3ccccc3)c3cc(Cl)ccc3n(C)c2=O)CC1c1cccs1 (stereo unspecified)	i	44.7µM
COc1ccc(OC)c(CNC(=O)c2nn(C)c3c2CS(=O)(=O)c2ccccc2-3)c1	i	40µM
COc1ccc(Nc2ncc3c(n2)CCN(Cc2cc(Br)cs2)C3)c(OC)c1	89.1µM	?
CCOc1ccc(CCNC(=O)c2nc(-c3cccc(F)c3)n3c2CCCCC3)cc1OCC	?	18µM
CCCOc1ccc(C(=O)N(Cc2ccc(C(C)C)cc2)C2CCS(=O)(=O)C2)cc1 (stereo unspecified)	i	?
COc1ccc(-c2nn(C)c3sc(C(=O)N4CCN(c5ccccc5F)CC4)cc23)cc1OC	89µM	?
CC(=O)O[C@H]1C[C@@H]2CC[C@@H]3[C@H](CC[C@@]4(C)[C@H]3C[C@H]([N+]3(C)CCCCC3)[C@@H]4OC(C)=O)[C@@]2(C)C[C@@H]1[N+]1(C)CCCCC1	i	22µM
C/C(=N/Nc1ccccc1)c1ccc([N+](=O)[O-])cc1	i	i
COc1ccc(Nc2nc3ccccc3nc2NS(=O)(=O)c2ccc(NC(C)=O)cc2)cc1OC	i	i
Cc1ccc(/C=N/Nc2cc(C)c3ccccc3n2)s1	i	i
